# Test results taken from the antibiotic and cytotoxicity screens of Wong et al. (2023).
# Screen size: about 39,000 compounds; about 3,300 (8.5%) were called active. This is one part of a sample in which actives are shown more often than they occur.
# Tested on: HepG2
# Experiment: cytotoxicity call (relative viability < 0.9)
# Settings: 10 µM
row,SMILES,cytotoxicity call
1,C=C(C)C1=NC(C)(C)C[C@H](C)O1,inactive
2,COc1ccc(NC(=O)Nc2ccc3c(c2)C(=O)N([C@@H](C)CO)C[C@@H](C)[C@@H](CN(C)S(=O)(=O)c2c(C)noc2C)OCCCC[C@@H](C)O3)cc1,inactive
3,C[C@H]1CCCCO[C@H](CN(C)C(=O)c2ccccc2)[C@@H](C)CN([C@@H](C)CO)C(=O)c2cc(NS(=O)(=O)c3ccc(Cl)cc3)ccc2O1,inactive
4,COc1ccc(NC(=O)N(C)C[C@@H]2OCCCC[C@H](C)Oc3ccc(NC(=O)Nc4ccc5c(c4)OCO5)cc3C(=O)N([C@H](C)CO)C[C@@H]2C)cc1,inactive
5,COc1ccc(S(=O)(=O)N(C)C[C@@H]2Oc3cc(C#CC4CC4)ccc3S(=O)(=O)N([C@H](C)CO)C[C@@H]2C)cc1,inactive
6,CN1CCN(C(=O)C[C@H]2CC[C@H]3[C@@H](COC[C@H](O)CN3C(=O)C3CC3)O2)CC1,inactive
7,C[C@H]1CN([C@@H](C)CO)C(=O)c2cc(NC(=O)Nc3ccc(C(F)(F)F)cc3)ccc2O[C@@H]1CN(C)S(=O)(=O)c1ccc(Cl)cc1,active
8,Cc1noc(C)c1S(=O)(=O)Nc1ccc2c(c1)C(=O)N([C@@H](C)CO)C[C@@H](C)[C@H](CN(C)C(=O)Nc1ccc(C(F)(F)F)cc1)OCCCC[C@@H](C)O2,inactive
9,C[C@@H]1CN([C@H](C)CO)C(=O)Cc2cc(NC(=O)CCCN(C)C)ccc2O[C@@H]1CN(C)Cc1ccc(Oc2ccccc2)cc1,active
10,C[C@H](CO)N1C[C@H](C)[C@H](CN(C)Cc2ccc(Oc3ccccc3)cc2)Oc2ccc(NC(=O)Nc3ccc4c(c3)OCO4)cc2CC1=O,active
11,C[C@@H]1CN([C@H](C)CO)C(=O)c2cc(NC(=O)CCC(F)(F)F)ccc2O[C@@H](C)CCCCO[C@H]1CN(C)S(=O)(=O)c1cccs1,inactive
12,C[C@@H]1CCCCO[C@H](CN(C)CC2CC2)[C@@H](C)CN([C@H](C)CO)C(=O)c2cc(NC(=O)Nc3ccc4c(c3)OCO4)ccc2O1,inactive
13,C[C@@H]1CN([C@@H](C)CO)C(=O)c2cc(NC(=O)Cc3ccccc3)ccc2O[C@H]1CN(C)Cc1ccc(-c2ccccc2)cc1,active
14,COc1cccc(S(=O)(=O)Nc2ccc3c(c2)[C@@H]2C[C@H](CC(=O)N4CCCCC4)O[C@@H](CO)[C@@H]2O3)c1,inactive
15,C[C@H]1CCCCO[C@H](CN(C)S(=O)(=O)c2ccc(Cl)cc2)[C@@H](C)CN([C@@H](C)CO)C(=O)c2cc(NS(=O)(=O)c3ccc(F)cc3)ccc2O1,active
16,NNC(=O)[C@H]1CCCNC1=O,active
17,C[C@@H]1CN([C@@H](C)CO)C(=O)c2cccc(NC(=O)C3CC3)c2O[C@H]1CN(C)Cc1ccc(Oc2ccccc2)cc1,inactive
18,C[C@@H]1CCCCO[C@H](CN(C)C(=O)C2CCCCC2)[C@@H](C)CN([C@H](C)CO)C(=O)c2cc(NC(=O)Nc3ccc(C(F)(F)F)cc3)ccc2O1,inactive
19,C[C@H]1CN([C@@H](C)CO)C(=O)Cc2cc(NC(=O)Nc3ccccc3)ccc2O[C@H]1CN(C)Cc1ccc(C(=O)Nc2ccccc2N)cc1,inactive
20,COc1ccc(NC(=O)Nc2ccc3c(c2)C(=O)N([C@H](C)CO)C[C@@H](C)[C@H](CN(C)Cc2ccc(Cl)c(Cl)c2)O3)cc1,inactive
21,COc1ccc(CN(C)C[C@H]2OCCCC[C@H](C)Oc3ccc(NC(=O)Nc4ccc(F)cc4)cc3C(=O)N([C@@H](C)CO)C[C@@H]2C)cc1,inactive
22,C[C@@H]1CCCCO[C@@H](CN(C)C(=O)Nc2ccccc2)[C@@H](C)CN([C@@H](C)CO)C(=O)c2cc(NC(=O)Nc3ccccc3)ccc2O1,inactive

row,SMILES,cytotoxicity call
1,C[C@H]1CN([C@@H](C)CO)C(=O)c2cccc(NC(=O)Nc3ccc4c(c3)OCO4)c2O[C@@H]1CN(C)Cc1ccc(Cl)c(Cl)c1,inactive
2,CC(=O)OC12COC1CC(O)C1(C)C(=O)C(O)C3=C(C)C(OC(=O)C(O)C(NC(=O)OC(C)(C)C)c4ccccc4)CC(O)(C(OC(=O)c4ccccc4)C21)C3(C)C.O.O.O (stereo unspecified),active
3,COc1ccc(S(=O)(=O)N(C)C[C@@H]2Oc3ccc(NC(=O)C4CC4)cc3C(=O)N([C@@H](C)CO)C[C@H]2C)cc1,inactive
4,C[C@@H]1CCCCO[C@@H](CN(C)C(=O)Nc2ccccc2)[C@H](C)CN([C@H](C)CO)C(=O)c2cc(NS(=O)(=O)c3ccc(F)cc3)ccc2O1,active
5,O=C(O)c1ccc(N[C@@H]2O[C@H](CO)[C@@H](O)[C@@H]2O)cc1,inactive
6,Cc1ccc(S(=O)(=O)N(C)C[C@H]2Oc3ccc(NC(=O)Nc4cccc5ccccc45)cc3CC(=O)N([C@H](C)CO)C[C@H]2C)cc1,inactive
7,COc1ccc(NC(=O)Nc2ccc3c(c2)C(=O)N([C@H](C)CO)C[C@H](C)[C@@H](CN(C)S(=O)(=O)c2ccc(OC)cc2)OCCCC[C@@H](C)O3)cc1,inactive
8,CN(C)CCCN1c2ccccc2Sc2ccc(Cl)cc21.Cl,active
9,C[C@H](CO)N1C[C@H](C)[C@H](CN(C)Cc2ccc(C(=O)O)cc2)OCCCC[C@H](C)Oc2ccc(NC(=O)NC3CCCCC3)cc2C1=O,inactive
10,Cc1ccc(S(=O)(=O)Nc2ccc3c(c2)C(=O)N([C@H](C)CO)C[C@H](C)[C@H](CN(C)CC2CC2)O3)cc1,inactive
11,COc1ccc2c3c([nH]c2c1)[C@H](CO)N(C[C@]13CCN(CC1)CC1CCCC1)C(=O)Nc1cccc(c1)F,active
12,C[C@H](CO)N1C[C@H](C)[C@@H](CN(C)Cc2ccc(C(=O)O)cc2)Oc2ccc(NS(=O)(=O)c3cn(C)cn3)cc2CC1=O,inactive
13,O=C(C[C@@H]1C[C@H]2c3cc(NC(=O)C4CCOCC4)ccc3O[C@H]2[C@H](CO)O1)NCc1ccc(Cl)cc1,inactive
14,C[C@H]1CN([C@@H](C)CO)C(=O)c2cc(NC(=O)Nc3cccc4ccccc34)ccc2O[C@@H]1CN(C)Cc1ccc2c(c1)OCO2,inactive
15,COc1ccc([Si](C)(C)[C@@H]2[C@@H](CCO)O[C@]3(C(=O)N(Cc4cccc(N5CCCCC5=O)c4)c4ccccc43)[C@H]2C)cc1,inactive
16,COc1cccc(S(=O)(=O)N[C@H]2C=C[C@H](CC(=O)NC3CCC3)O[C@H]2CO)c1,inactive
17,Cn1cnc(CCNC(=O)C[C@@H]2CC[C@@H]3[C@H](COC[C@H](O)CN3C(=O)Nc3ccc(Cl)cc3)O2)c1,inactive
18,Cc1ccc(S(=O)(=O)N(C)C[C@H]2Oc3ccc(NC(=O)Nc4cccc5ccccc45)cc3CC(=O)N([C@@H](C)CO)C[C@@H]2C)cc1,inactive
19,C[C@@H]1CCCCO[C@@H](CN(C)Cc2ccccc2)[C@H](C)CN([C@@H](C)CO)C(=O)c2cc(NS(=O)(=O)c3ccc(F)cc3)ccc2O1,inactive
20,COc1ccc(S(=O)(=O)Nc2ccc3c(c2)CC(=O)N([C@@H](C)CO)C[C@H](C)[C@H](CN(C)Cc2ccc(Oc4ccccc4)cc2)O3)cc1,inactive
21,COc1ccc(S(=O)(=O)Nc2ccc3c(c2)CC(=O)N([C@@H](C)CO)C[C@H](C)[C@@H](CN(C)C(=O)NC(C)C)O3)cc1,inactive
22,C[C@@H]1CN([C@@H](C)CO)C(=O)c2cc(NC(=O)Nc3cccc4ccccc34)ccc2O[C@@H](C)CCCCO[C@H]1CN(C)Cc1ccncc1,inactive

row,SMILES,cytotoxicity call
1,C[C@@H]1CN([C@H](C)CO)C(=O)c2cc(C#Cc3ccc(F)cc3)cnc2O[C@@H]1CN(C)CC1CCOCC1,inactive
2,O=C(C[C@@H]1CC=CCCC(=O)OC[C@H](Cc2c[nH]c3ccccc23)NC1=O)N[C@H](CO)Cc1ccccc1,inactive
3,CC(CN)(Cc1ccccc1Cl)C(=O)O (stereo unspecified),inactive
4,C[C@H]1CCCCO[C@H](CN(C)C(=O)Nc2ccc(F)cc2)[C@@H](C)CN([C@@H](C)CO)C(=O)c2cc(NS(=O)(=O)c3ccc(Cl)cc3)ccc2O1,active
5,C[C@@H]1CN([C@H](C)CO)C(=O)Cc2cc(NC(=O)C3CCCCC3)ccc2O[C@@H]1CN(C)Cc1ccc(C(F)(F)F)cc1,active
6,Cc1cccn2c(=O)c(-c3nn[nH]n3)cnc12,inactive
7,Cc1ccc(S(=O)(=O)Nc2ccc3c(c2)C(=O)N([C@H](C)CO)C[C@@H](C)[C@H](CN(C)C(=O)Nc2ccc(C(F)(F)F)cc2)OCCCC[C@@H](C)O3)cc1,inactive
8,COc1ccc(NC(=O)N(C)C[C@H]2Oc3ccc(NS(C)(=O)=O)cc3CC(=O)N([C@H](C)CO)C[C@H]2C)cc1,inactive
9,Cc1cc(C(=O)Nc2cccc3c2O[C@@H](CN(C)Cc2ccncc2)[C@H](C)CN([C@H](C)CO)C3=O)n(C)n1,inactive
10,O=C1CN(S(=O)(=O)Cc2ccccc2)C[C@H]2[C@@H](c3ccc(C#Cc4cccc(F)c4)cc3)[C@@H](CO)N12,inactive
11,CN(C)CCCNC(=O)C[C@@H]1CC[C@H]2[C@@H](COc3ccc(NC(=O)c4cccc(F)c4)cc3C(=O)N2C)O1,inactive
12,C[C@@H]1CCCCO[C@@H](CN(C)CC2CC2)[C@H](C)CN([C@H](C)CO)C(=O)c2cc(NC(=O)Nc3ccc4c(c3)OCO4)ccc2O1,inactive
13,Cc1noc(C)c1NC(=O)N(C)C[C@@H]1OCCCC[C@H](C)Oc2ccc(NC(=O)NC3CCCCC3)cc2C(=O)N([C@@H](C)CO)C[C@@H]1C,inactive
14,C[C@@H]1CN([C@@H](C)CO)S(=O)(=O)c2ccc(-c3cncnc3)cc2O[C@@H]1CN(C)C(=O)c1ccc2c(c1)OCO2,inactive
15,C[C@@H]1CN([C@@H](C)CO)C(=O)c2cc(C#Cc3ccccc3)cnc2O[C@H]1CN(C)S(=O)(=O)c1ccccc1F,active
16,C[C@@H]1CCCCO[C@@H](CN(C)Cc2ccccc2)[C@H](C)CN([C@H](C)CO)C(=O)c2cc(NC(=O)Nc3ccc(F)cc3)ccc2O1,inactive
17,COc1ccc(S(=O)(=O)N(C)C[C@H]2Oc3ccc(NC(=O)CCC(F)(F)F)cc3CC(=O)N([C@H](C)CO)C[C@@H]2C)cc1,inactive
18,Cc1noc(C)c1NC(=O)Nc1ccc2c(c1)C(=O)N([C@H](C)CO)C[C@H](C)[C@@H](CN(C)S(=O)(=O)c1ccccc1)O2,inactive
19,COc1cccc(NC(=O)N(C)C[C@H]2Oc3ncc(Br)cc3C(=O)N([C@H](C)CO)C[C@H]2C)c1,inactive
20,O=C(N[C@H]1CC=CC[C@H](CC(=O)N(CCO)Cc2ccccc2)C(=O)N[C@H](Cc2ccccc2)COC1=O)OCC1c2ccccc2-c2ccccc21,inactive
